# Shown are actives, neighbours in structure and some others; about 1.6% of the full set was active somewhere.
# Imprint erasure – inducers of genomic imprint erasure in mouse ES cells | mouse ES Peg3-LacZ reporter, beta-gal luminescence, 40 h | Potency, µM (doses to about 60.7 µM), for inactives: at the highest dose activity change, positive = activation, actives largely listed as activators | 110,000 tested, 0.02% active
#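 Gelatin-coated wells received 300 freshly trypsinized female ES cells with a Peg3LacZ-Neo reporter on the maternal allele, then incubated 40 hours at 37C. BetaGlo was added for 5 minutes at room temperature before a single luminescence read.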
# p53ts 39C tox – cytotoxicity in p53ts cells at nonpermissive temperature | H1299-p53A138V viability at 39C, ATP luminescence, 24 h | Potency, µM (titrated, usually from 46.1 µM), inactives show top-dose activity change, negative = cell killing, usual class: cytotoxic | 130,000 tested, 1.5% active | AID 902; note: % is set by controls: 0 for no effect and ±100 for the full control effect; nearly all actives have a fitted effect of over 55% in size
# p53ts 32C tox – p53ts cell cytotoxicity, permissive temperature | 130,000 tested, 0.93% active | H1299-p53A138V at 32C, ATP luminescence viability, 24 h | Potency, µM (doses to about 46.1 µM), without a hit: at the top dose activity change, negative = cytotoxicity, most hits filed as cytotoxic | AID 924;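 note: 0% = DMSO and -100% = full killing by reference compound; nearly all actives have a fitted effect of over 55% in size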
#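 Viability by ATPlite luminescence after 24 h compound treatment (up to 46 uM) at the permissive 32C. Cells are H1299 carrying p53 A138V. Scale runs from DMSO basal to 100 uM tamoxifen as full kill; AC50 from Hill fits.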
# * hit, by the source's call; u = inconclusive; x = not tested or not shown; ! = a repeat was not active; [ ] = another dose, or the depositor's remark. Calls come from the whole dose curve; as a rule, active = well fitted curve in the direction sought with a large enough effect; inconclusive = small, poorly fitted or top-dose-only effect, or another doubt; inactive = no such curve, though single readings can be large; an effect the other way counts as inactive or inconclusive. Potency is the fitted concentration of half-maximal effect.
SMILES,Imprint erasure,p53ts 39C tox,p53ts 32C tox
COc1ccccc1NC(=O)c1cc2c(=O)oc3ccc(C)cc3c2s1,-6.2%[10.9 µM],-6.8%,-1.2%
Cc1cc(O)c(C(c2cccc(F)c2)N2CCC(C)CC2)c(=O)n1Cc1ccco1 (configuration not stated),7.3%[10.9 µM],0.6%,2.3%
CCc1ccccc1NS(=O)(=O)c1ccc2oc(=O)c3ncn(C)c3c2c1,3.2%[10.9 µM],-9.6%,-15.5%
CCOC(=O)C1CCCN(C(=O)Cn2ncn3c(cc4sc(CC)cc43)c2=O)C1 (configuration not stated),-9.1%[10.9 µM],u,-7.4%
Cc1ccc(NC(=O)CN2C(=O)CSc3ccc(S(=O)(=O)N(C)C)cc32)cc1C,-6.0%[10.9 µM],-5.2%,2.6%
NCCNS(=O)(=O)c1ccc(N)cc1,8.8%[10.9 µM],-7.0%[9.22 µM],-1.1%[9.22 µM]
N#Cc1c(C(F)(F)F)cc(-c2cccs2)nc1SCC(=O)Nc1cccc(Cl)c1,-3.8%[10.9 µM],-4.6%,-2.5%
NC(=NCc1ccc(Cl)c(Cl)c1)NC(=O)c1nc(Cl)c(N)nc1N,-12.3%,12.6µM*,12.6µM*
CC(=O)NCCNc1nc(-c2ccc(N(C)C)cc2)nc2ccccc12,u,12.6µM*,u
CCS(=O)(=O)c1ncc(Cl)c(C(=O)NCc2ccc(OC)cc2)n1,-27.1%[10.9 µM],u,u
Cc1cc(S(=O)(=O)Nc2cc3c(cc2Cl)n(C)c(=O)c(=O)n3C)ccc1F,-4.4%[10.9 µM],0.6%,-3.4%
COc1cc(-c2ccc(N=Nc3ccc4c(S(=O)(=O)O)cc(S(=O)(=O)O)c(N)c4c3O)c(OC)c2)ccc1N=Nc1ccc2c(S(=O)(=O)O)cc(S(=O)(=O)O)c(N)c2c1O,-42.5%,10µM*!,u
COc1ccc(-c2cc(C(=O)NCc3cccs3)no2)cc1OC,-10.2%,-6.6%,2.5%
COc1cccc(-c2cc(=O)c3ccc(OC)cc3o2)c1,-20.0%,-16.2%,-12.5%
COc1cc2c(cc1OC)CN(C(=O)CC1CC3CCC1C3)CC2 (configuration not stated),-65.8%,12.6µM*,10µM*
CCCSc1nc2sc3c(c2c(=O)n1Cc1ccccc1)CC(C)(CC)OC3 (configuration not stated),-11.5%[10.9 µM],31.1%,-1.5%
CN(C)c1ccc(-c2nc(N3CCNCC3)c3ccccc3n2)cc1,-65.1%,10µM*,12.6µM*
COc1cccc(-c2nnc(Nc3nc4c(F)cccc4s3)o2)c1,-43.6%,12.6µM*,u
COC(=O)c1ccc(-n2nnc(-c3nc(-c4ccc5c(c4)OCO5)no3)c2C)cc1,-2.5%[10.9 µM],3.2%,-4.5%
CCc1ccc(NC(=O)CSc2ncc(S(=O)(=O)c3cc(C)ccc3C)c(=O)[nH]2)cc1,-2.5%[10.9 µM],-10.6%,-0.9%
CCN1CCN(c2cc(C)c3cc(NC(=O)c4cccc(Cl)c4)ccc3n2)CC1,2.4%[10.9 µM],2.51µM*,14.1µM*
Cc1ccc(CS(=O)(=O)c2ncc(Cl)c(C(=O)Nc3nc4ccc(F)cc4s3)n2)cc1,-25.1%[10.9 µM],15.8µM*,12.6µM*
Cc1ccc(C(=O)/C=C/c2cn(CC(O)CN3CCCCCC3)c3ccccc23)cc1 (configuration not stated),u,12.6µM*,u
Cn1cc(C(=O)N2CCN(c3cccc(C(F)(F)F)c3)CC2)c2c3ccccc3n(C)c2c1=O,-3.1%[10.9 µM],12.6µM*,-5.0%
Cc1nc2ccccc2c2oc(C(=O)N3CCN(C(=O)c4ccco4)CC3)cc12,-21.2%,20.9%,2.4%
SMILES,Imprint erasure,p53ts 39C tox,p53ts 32C tox
COC(=O)c1ccccc1NC(=O)c1cc2c(s1)-c1ccccc1OC2,-7.6%[10.9 µM],-11.0%,29.3%
Cc1ccc(CS(=O)(=O)c2ncc(Cl)c(C(=O)Nc3nc4ccc(C)cc4s3)n2)cc1,-26.3%[10.9 µM],12.6µM*,15.8µM*
CCCCN1CCC[C@@H]1CNC(=O)c1cc(C#N)c2ccccc2c1OC,-6.9%,-26.8%,-5.9%
CCOc1ccc(-n2nc(CO)c(C(=O)NCCCc3ccccc3)n2)cc1,-15.1%[10.9 µM],u,u
Cc1nc(Oc2ccccc2C)c2oc3ccccc3c2n1,-12.4%[10.9 µM],u,3.3%
COC(=O)CC1C(C)(C)C2(O)OC34CC2C(=O)[C@@]1(C)C3CC[C@]1(C)C4=CC(=O)OC1c1ccoc1 (some centres not stated),-3.4%,8.8%,15.2%
Cc1ccc(-c2nnc(SCC(=O)Nc3ccccc3F)o2)cc1,-91.0%,2.51µM*,5.01µM*
Cc1ccc(CNC(=O)c2ccc(Cn3c(=O)c4ccccc4n(CC(=O)Nc4c(C)cc(C)cc4C)c3=O)cc2)cc1,-36.0%[10.9 µM],-29.2%,15.8µM*
COc1ccc(-c2cc(=O)c3cc(OC)ccc3o2)cc1,25.3%,u,u
Cc1cnc(NC(=O)CSc2nnc(-c3ccccc3)o2)s1,-59.3%,10µM*,u
Cc1ccc(Cc2cn3cc(-c4ccccc4)nc3s2)cc1,-21.6%[10.9 µM],3.98µM*,u
CCc1ccc(C2CC(=O)c3c([nH]c(C(=O)OCCOc4ccccc4)c3C)C2)cc1 (configuration not stated),-27.2%[10.9 µM],12.6µM*,u
Cc1ccc2ncc3c(-c4ccc(F)cc4)nn(-c4cccc(F)c4)c3c2c1,-2.3%[10.9 µM],-17.2%,-1.7%
CCSc1ncc(Cl)c(C(=O)N2CCN(c3ccc(OC)cc3)CC2)n1,-8.6%[10.9 µM],0.3%,3.7%
Cc1cccc(NC(=O)CSc2n[nH]c(-c3ccncc3)n2)c1,-11.9%,18.8%,18.3%
COc1ccc(-n2ncc3c(NC(C)(C)CO)ncnc32)cc1,-17.4%[10.9 µM],10µM*,12.6µM*
COC(=O)[C@@]1(Cc2ccc(OC)cc2)[C@@H]2C(=CC(=O)[C@H]2CC(=O)C(=O)N(C)C)CN1C(=O)c1ccccc1,-25.2%,134.3%,65.6%
Cc1ccccc1-c1nccc(NCc2cccnc2)n1,-14.1%,3.4%,17.7%
Cc1cccc(CCn2c(=O)c3ccccc3n(Cc3ccccc3C)c2=O)c1,-9.4%[10.9 µM],-13.6%,7.8%
NC(N)=NC(=O)c1nc(Cl)c(N)nc1N,-17.3%,7.2%,-7.4%
CC(C)(C)[C@@]1(O)CCN2C[C@@H]3c4ccccc4CCc4cccc(c43)[C@@H]2C1,x,u,-3.0%
Cc1ccc(-n2c(=O)c3ccc(C(=O)NCc4ccco4)cc3n(Cc3ccc(Cl)cc3)c2=O)cc1,-11.4%[10.9 µM],12.6µM*,-27.5%
O=c1cc(-c2cccc(O)c2)oc2c(O)c(O)ccc12,-13.7%,25.1µM*,u
COc1cccc(CNS(=O)(=O)c2c(C(=O)N3CCC(C)CC3)c(C)n(C)c2C)c1,-5.0%[10.9 µM],-22.0%,0.7%
CCn1c2ccccc2c2cc(CN3CCN(Cc4ccc(OC)c(OC)c4)CC3)ccc21,-15.6%[10.9 µM],25.1µM*,-7.2%
SMILES,Imprint erasure,p53ts 39C tox,p53ts 32C tox
CCCN1CCN(c2nnc(-n3cccc3C(=O)Nc3ccccc3C(F)(F)F)s2)CC1,-2.9%[10.9 µM],-5.4%,10.6%
COc1cc2oc(-c3ccccc3)cc(=O)c2cc1O,-10.9%,7.94µM*,u
COc1cccc(NC(=O)CSc2nnc3[nH]c(=O)cc(-c4ccccc4)n23)c1,-16.1%[10.9 µM],u,u
COc1cccc2oc(-c3ccccc3)cc(=O)c12,-93.3%,7.94µM*,10µM*
CCCCCCCCCCCCCCCC(=O)OC(CC(=O)O)C[N+](C)(C)C (configuration not stated),-23.9%,x,x
Cc1ccccc1NC(=O)CSc1ncc2c(n1)-c1ccccc1N(C)S2(=O)=O,-6.6%[10.9 µM],-12.5%,-2.5%
O=C(CC1N=C2c3ccccc3N=C(SCc3cccc(F)c3)N2C1=O)NCc1ccc2c(c1)OCO2 (configuration not stated),u,-1.6%,8.7%
CCOC(=O)c1c(NC(=O)c2cc(-c3ccc(OC)cc3)on2)sc(C)c1C,-9.8%[10.9 µM],14.9%,5.8%
NCc1ccc(C(=O)O)cc1,5.2%[10.9 µM],-1.0%[9.22 µM],5.3%[9.22 µM]
Clc1ccccc1-c1cncnc1NCCN1CCOCC1,-34.5%,-5.4%,10.6%
COc1ccc(C2=C(Nc3ccc(C)cc3C)c3ccccc3C2=O)cc1,-5.3%[10.9 µM],-17.2%,17.4%

# High-throughput results: PubChem, National Center for Advancing Translational Sciences (NCATS)
